High-throughput results as filed in PubChem BioAssay.
Pf Dd2 inh = inhibitors of Plasmodium falciparum Dd2 growth; Potency, µM (series often up to 28.9 µM), hits mostly inhibitors; 4.3% of 120,000 active; P. falciparum Dd2 growth, SYBR Green, 72 h; AID 1347417; active means well fitted inhibition curve with a large enough effect; further: nearly all actives have a fitted effect of over 65% in size
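Readout: SYBR Green fluorescence, 485 nm excitation, 535 nm emission, after ~16 h lysis at 37C. Before that, Dd2-infected red cells (2.5% hematocrit) grew 72 h with compound, 29 uM top final concentration.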
Of the large screens only hits and unclear results are named; the others gave an inactive call. The entries come from a sample that favours hits as a whole.

O=C(C1CCC1)N1CC[C@H]2COC(=O)N2c2ccccc2C1	none
c1ccc(CN2CCNc3cc(-c4cccnc4)ncc3C2)cc1	none
O=C1Nc2ccccc2CC12CN(Cc1ccc(C(F)(F)F)cc1)C2	none
CCc1nc2c(c(-c3ccc(OC)cc3)n1)CCN(Cc1cccc(NC(C)=O)c1)CC2	Pf Dd2 inh 13µM
CC(=O)N1CCC(NC[C@@H]2C=C(C)[C@H](Cc3nc4ccc(F)cc4[nH]3)C[C@H]2C(C)C)CC1	Pf Dd2 inh 11.2µM
O=C(NC1CCCc2c1[nH]c1ccccc21)c1ccccn1 (stereo not drawn)	none
COc1ccc2c(c1)C=C(CN1CCC(CO)(Cc3ccccc3Cl)CC1)CO2	Pf Dd2 inh 8.9µM
CCc1nc2c(=O)n(CC(=O)NCCC3=CCCCC3)nc(C)c2s1	none
Cc1cc(C2CCCN2C(=O)c2cc(C)c(C)c(S(N)(=O)=O)c2)on1 (stereo not drawn)	none
Cc1cc(C)cc(N2CCN(Cc3cn(-c4ccccc4)nn3)CC2=O)c1	Pf Dd2 inh 11µM
Cc1n[nH]c(C)c1S(=O)(=O)N(CC(=O)Nc1ccc(C(F)(F)F)cc1)c1ccc(C(C)C)cc1	none
Cc1cn2nc(C(=O)N3CCN(c4ccccc4)CC3)cc2c(N2CCCC2)n1	none
COc1cc(C2Nc3ccccc3-c3cc(C)nn32)ccc1O (stereo not drawn)	none
COc1ccc(Cl)c2sc(NC(=O)c3ccc(S(=O)(=O)N4CCCC4)cc3)nc12	none
CC(C)(C)C(=O)Nc1nc2c(s1)C[C@@H]1[C@](C)(CO)[C@H](O)CC[C@@]1(C)[C@@H]2CC(=O)Nc1cccc(O)c1	Pf Dd2 inh 8.91µM
COC[C@H]1C[C@@H](NS(=O)(=O)CC(C)C)[C@H](O)[C@@H]1O	none
CC(C)(C)C(=O)Nc1nc2c(s1)C[C@@H]1[C@](C)(CO)[C@H](O)CC[C@@]1(C)[C@@H]2CC(=O)NC1CC1	none
CCN(CC)S(=O)(=O)N(C)CC1CCCN(CCc2ccccc2OC)C1 (stereo not drawn)	Pf Dd2 inh 2.8µM
COCC(=O)NC1CCC12CCN(Cc1cccc(OC)c1)CC2 (stereo not drawn)	none
COc1ccc(CN(Cc2ccco2)c2cnc(S(C)(=O)=O)nc2C(=O)Nc2ccc(C)cc2C)cc1	none
O=C(NCC1Cn2cccc2C(=O)N1Cc1ccccc1)NC1CCCC1 (stereo not drawn)	none
CC(C)N1C(=O)C2(CCCC2)C1C(=O)NCCCN1CCN(c2ccccc2)CC1 (stereo not drawn)	none
COc1ccc(CNC(=O)c2cc3c(n2C)CCN(Cc2ccc(F)cc2)C3)cc1	none
COc1ncccc1-c1nc(-c2c(C)noc2C)cc2c1cc(C)n2CCN(C)C	none
CC1Oc2ccc(NC(=O)Cc3ccc(F)cc3)cc2CN(Cc2ccc(Cl)cc2)C1=O (stereo not drawn)	Pf Dd2 inh 10µM
Cc1ccc(OCCSc2nc3ccc(NC(=O)c4cccs4)cc3s2)cc1	Pf Dd2 inh 1µM
CCOc1cccc(CNC(=O)C2CCN(c3cn[nH]c(=O)c3)C2)c1 (stereo not drawn)	none
CC(C)c1nc2c(c(-c3ccc(O)cc3)n1)CN(CC1CCCCC1)CC2	Pf Dd2 inh 3.5µM
CCN1C(=O)Cc2cc(C(=O)NCC3CCCO3)ccc21 (stereo not drawn)	none
COc1cccc(NC(=O)Cn2nc(N3CCN(c4ccccc4)CC3)ccc2=O)c1	none
COCc1ccc(C(=O)N2CC[C@@H](NC(=O)c3cnccn3)[C@H](O)C2)o1	none
CC1=C[C@@H](CNC(=O)COc2ccccc2)[C@H](C(C)C)C[C@H]1CC(=O)NCCN1CCOCC1	none
COc1ccc(NC(=O)O[C@@H]2CO[C@H]3[C@@H]2OC[C@@H]3Nc2nccc(-c3cccc(C#N)c3)n2)cc1	none
Cn1cc(CN2CCNc3cc(Nc4cccnc4)ncc3C2)cn1	none
COc1ccc(Cl)cc1NC(=O)Cn1c(-c2ccccc2)nc(C)c(CCO)c1=O	none
Cc1c(Cl)cccc1-n1ncc(C(=O)NCCN2CCN(C)CC2)c1C1CCN(C(=O)OC(C)(C)C)CC1	Pf Dd2 inh 11µM
Cc1cc(=O)n2[nH]c(CC(=O)N3CC[C@@](O)(C4CCOCC4)[C@H](C)C3)nc2n1	none
CNc1nc(C(=O)N2CCC3(CCCN(CCOC)C3=O)C2)cs1 (stereo not drawn)	none
CCOC(=O)C1CCN(C(=O)c2cc(Cn3nc(C)cc3C)[nH]n2)CC1	none
CNC(=O)C(C)(C)N1CCC[C@H]1C(=O)NCCN1CCCCC1	none
COC[C@@H]1CN(C(=O)c2ncccc2C)C[C@H]1c1ccncc1	none
CNc1ccc(-c2noc([C@@H]3CCCN3Cc3ccc(CO)o3)n2)cn1	none
COc1ccc(CNCCN2CCCC2)cc1	none
O=C(NCC1CC1)[C@H]1CN(Cc2ccccc2)C[C@H]1C(=O)O	none
Cc1ccc(CCNC(=O)C(C)n2nc(C)c3c(C)n(-c4ccc(C)cc4)nc3c2=O)cc1 (stereo not drawn)	none
COc1ccc(Nc2ccc3nnc(-c4ccc(C)cn4)n3n2)cc1	none
COc1ccc(Cl)cc1C(=O)N1CCC(N2CC3CC(C2)[C@H]2CCCC(=O)N2C3)CC1 (stereo partly drawn)	none
